Data taken from PubChem BioAssay (Tox21).
Where “and” joins values, the source holds several entries; their conditions need not be identical. Equal values may be shown once. Results filed as inconclusive are left out. Some structures have more than one record in an assay (separate samples or runs), and their calls can disagree. Calls of active or inactive are those of the source. Calls come from the whole dose curve; as a rule, active = well fitted cell-killing curve with a large enough effect in the repeat runs; inconclusive = weak or mixed curves, or effect the other way; inactive = no such curve, though single readings can be large or run the other way.

Experiment: qHTS assay to identify small molecule agonists of the estrogen receptor alpha (ER-alpha) signaling pathway in the presence of an antagonist - cell viability counter screen (AID 1259386);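 note: cells exposed to compounds for 22 h at 37 °C before the viability read; nearly all actives have a fitted effect of over 30% in size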
Settings: VM7Luc4E2 viability, CellTiter-Fluor fluorescence, 22 h; series mostly up to 92.4 µM; activity change, negative = cytotoxicity: at the top concentration
Description: National Center for Advancing Translational Sciences [NCATS]
NIH Chemical Genomics Center [NCGC]
U.S. Environmental Protection Agency [EPA]
National Institutes of Environmental Health Sciences [NIEHS]
National Toxicology Program [NTP]
U.S. Food and Drug Administration [FDA]
Estrogen receptor (ER), a member of nuclear hormone receptor plays an important role in development, metabolic homeostasis and reproduction. Two subtypes of ER, ER-alpha and ER-beta, have similar expression patterns with some uniqueness in both types. Endocrine disrupting chemicals (EDCs) and their interactions with steroid hormone receptors like ER causes disruption of normal endocrine function. Therefore, it is important to understand the effect of environmental chemicals in ER signaling pathway. For identifying ER agonists, VM7Luc4E2 cell line has been used in the current assay.
VM7Luc4E2 cell line (provided by Denison MS, University of California) endogenously expresses full-length ER-alpha and is stably transfected with a plasmid containing four estrogen responsive elements (ERE) upstream of a luciferase reporter gene. This current screening for measuring luciferase reporter gene activity using VM7Luc4E2 cells against Tox21 10K library collection is a confirmation study on agonist mode screening in presence of ER-antagonist (ICI-182,780) at 10.0nM final concentration. The cytotoxicity of the compounds was tested in parallel by measuring the cell viability using CellTiter-Fluor assay system (Promega, Madison, WI) in the same wells.
Tox21 Assay Protocol Summary:
VM7Luc4E2 cells were cultured in phenol red free assay medium containing 10% charcoal stripped FBS for 5 days prior to the assay. The cells were dispensed at 4,000 cells in 4uL of assay medium per well into white wall/solid-bottom 1536-well plates (Corning Life Sciences, Corning, NY) using a Multidrop Combi (Thermo Fisher Scientific Inc., Waltham, MA) dispenser. After the assay plates were incubated at 37C and 5% CO2 for 24hr, 1uL of 10.0nM (final concentration) ICI-182,780 or assay buffer was added using two separate tips of Flying Reagent Dispenser (FRD, Aurora Discovery, San Diego, CA). Then 23nL of compounds dissolved in DMSO at 15 concentrations and positive controls or DMSO only was transferred to the assay plates by a Pintool station (Wako, San Diego, CA). The assay plates were incubated at 37C and 5% CO2 for 22hr. After 21hr incubation at 37C, 1uL/well CellTiter-Fluor reagent (Promega Corporation, Madison, WI) was added to each well using FRD and after 1hr incubation at 37C and 5% CO2, the fluorescence signal was measured on ViewLux plate reader (PerkinElmer, Shelton, CT).
% is set by controls: 0 for no effect and ±100 for the full control effect; potency is the fitted concentration of half-maximal effect.

Row | SMILES | activity change, negative = cytotoxicity | Potency
1 | Cc1cc(C(F)(C(F)(F)F)C(F)(F)F)ccc1NC(=O)c1cccc(I)c1C(=O)NC(C)(C)CS(C)(=O)=O | -1.51% [at 42.5 µM] (inactive) | –
2 | COS(=O)(=O)c1ccc(C)cc1 | -3.2% (inactive) | –
3 | CC(C)[C@H](C(=O)O[C@H](C#N)c1cccc(Oc2ccccc2)c1)c1ccc(Cl)cc1 | 6.09% (inactive) | –
4 | CN(C)C(=S)[S-].CN(C)C(=S)[S-].[Cu+2] | – | 13.2 µM (active)
5 | ClC1=C(Cl)[C@]2(Cl)[C@@H]3[C@@H](Cl)[C@H](Cl)C[C@@H]3[C@@]1(Cl)C2(Cl)Cl | -1.81% (inactive) | –
6 | COP(N)(=S)OC | -5.4% (inactive) | –
7 | S=C=Nc1cccc2ccccc12 | – | 60.5 µM (active)
8 | Clc1ccc(COC(Cn2ccnc2)c2ccc(Cl)cc2Cl)cc1 (stereo not given) | – | 50.8 µM (active) and 68.3 µM (active) and inactive
9 | CCC(C)c1cc([N+](=O)[O-])cc([N+](=O)[O-])c1OC(=O)C=C(C)C (stereo not given) | – | 54.5 µM (active)
10 | Nc1ccccc1C(=O)OC/C=C/c1ccccc1 | -6% (inactive) | –
11 | NC(=O)c1ccc(N)nc1 | 6.64% (inactive) | –
12 | CSCCCN=C=S | -1.6% (inactive) | –
13 | CC(=O)C(Cl)(Cl)Cl | – | 18.7 µM (active)
14 | CC(=O)O[C@H]1CC[C@@]2(C)C(=CC[C@@H]3[C@@H]2CC[C@]2(C)C(=O)CC[C@@H]32)C1 | -0.791% (inactive) | –
15 | CC1(C)CN=C(NN=C(/C=C/c2ccc(C(F)(F)F)cc2)/C=C/c2ccc(C(F)(F)F)cc2)NC1 | – | 43.3 µM (active)
16 | C[C@]12Cc3nonc3C[C@@H]1CC[C@@H]1[C@@H]2CC[C@@]2(C)[C@H]1CC[C@]2(C)O | -0.547% [at 42.5 µM] (inactive) | –
17 | Clc1ccc(-c2ccccc2)cc1 | -2.93% (inactive) | –
18 | CC(=[OH+])/C=C(/C)[O-].CC(=[OH+])/C=C(\C)[O-].CC(=[OH+])/C=C(\C)[O-].[Fe] | -3.5% (inactive) | –
19 | N#C/C=C/c1ccccc1 | 0.984% (inactive) | –
20 | Oc1ccc(I)cc1 | 0.137% (inactive) | –

Row | SMILES | activity change, negative = cytotoxicity | Potency
21 | O=[N+]([O-])c1cc(C(F)(F)F)c(Cl)c([N+](=O)[O-])c1Cl | – | 54.5 µM (active)
22 | Nc1ccc(Sc2ccc(N)cc2)cc1 | -0.583% (inactive) | –
23 | Oc1cccc(-c2ccccc2)c1 | -1.54% (inactive) | –
24 | Clc1ccc(Oc2ccccc2)cc1 | -9.8% (inactive) | –
25 | CN(C)[C@@H]1C(=O)C(C(N)=O)=C(O)[C@@]2(O)C(=O)C3=C(O)c4c(O)ccc(Cl)c4[C@@](C)(O)[C@H]3C[C@@H]12 | 0.867% (inactive) | –
26 | CC(C)OS(C)(=O)=O | 1% (inactive) | –
27 | COc1ccc(OC)c(CC(C)N)c1 (stereo not given) | -10.4% (inactive) | –
28 | Clc1ccc(-c2ccc(Cl)c(Cl)c2Cl)c(Cl)c1Cl | 2.08% (inactive) | –
29 | c1ccc2c(c1)OCC(C1=NCCN1)O2 (stereo not given) | -23.6% [at 42.5 µM] (inactive) | –
30 | CCC(C)(C)C(=O)OC1=C(c2ccc(Cl)cc2Cl)C(=O)OC12CCCCC2 | 2.48% (inactive) | –
31 | Clc1ccc(C(c2ccc(Cl)cc2)C(Cl)(Cl)Cl)cc1 | 0.376% [at 42.5 µM] (inactive) | –
32 | CCCCCCCCCCCCCC[P+](CCCCCC)(CCCCCC)CCCCCC (tested in a mixture with another compound) | – | 17.2 µM (active)
33 | BrC(Br)C(Br)(Br)Br | 0.357% (inactive) | –
34 | O=C(O)c1cc[c]([Hg][Cl])cc1 | -8.34% (inactive) | –
35 | CC(C)(C)c1cc([N+](=O)[O-])cc(C(C)(C)C)c1O | – | 8.63 µM (active)
36 | CC(c1ccc(O)cc1)c1ccc(O)cc1 | -5.43% (inactive) | –
37 | CCN(CC)C(=S)[S-].CCN(CC)C(=S)[S-].[Zn+2] | – | 12.1 µM (active)
38 | C[As+](C)(C)CC(=O)[O-] | -6.7% (inactive) | –
39 | CCC[CH2][Sn]([CH2]CCC)([CH2]CCC)[O]C(=O)c1ccccc1 | – | 10.9 µM (active)
40 | CC(C)(O)c1cnn2c(-c3ccc(F)c(-c4c(F)cccc4C#N)c3)cnc2n1 | 12.6% (inactive) | –
